Screening results deposited in PubChem by National Center for Advancing Translational Sciences (NCATS).
AmpC no deterg = qHTS Inhibitors of AmpC Beta-Lactamase (assay without detergent). P00811. AmpC nitrocefin hydrolysis, absorbance 480 nm, 0.0001% Triton. Potency, µM (series often up to 57.1 µM), inactives show top-dose activity change, negative = inhibition, usual class: inhibitors. 330,000 compounds, 0.52% hits. AID 485341, 2010;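 also: plate controls were no compound for no effect and no enzyme for full effect; nearly all actives have a fitted effect of over 20% in size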
Target sequence (P00811 whole entry, looked up): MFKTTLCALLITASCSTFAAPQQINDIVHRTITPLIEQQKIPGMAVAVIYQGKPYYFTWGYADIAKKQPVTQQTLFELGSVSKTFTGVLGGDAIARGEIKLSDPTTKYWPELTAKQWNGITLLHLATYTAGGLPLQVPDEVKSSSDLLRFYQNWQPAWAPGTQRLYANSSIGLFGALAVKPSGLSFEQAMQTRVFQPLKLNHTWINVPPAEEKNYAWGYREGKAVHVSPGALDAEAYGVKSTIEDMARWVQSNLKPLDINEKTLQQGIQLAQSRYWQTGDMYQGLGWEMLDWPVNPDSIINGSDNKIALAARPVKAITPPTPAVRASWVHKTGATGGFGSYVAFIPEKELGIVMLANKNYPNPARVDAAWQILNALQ
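AmpC (5.3 nM in the dispensed reagent) in 20 mM phosphate pH 7.0 with 0.01% (detergent screen) or 0.0001% Triton X-100 was preincubated with compounds for 15 min at room temperature. Nitrocefin was then added from an 800 uM solution, and hydrolysis was followed at 480 nm.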
Sm TGR inh = qHTS Assay for the Inhibitors of Schistosoma Mansoni Peroxiredoxins; Schistosoma mansoni thioredoxin glutathione reductase (TGR), Q962Y6; purified TGR, DTNB reduction, TNB absorbance 405 nm; Potency, µM (top dose mostly 114 µM), without a hit: at the top dose activity change, negative = inhibition, most hits filed as inhibitors; 360,000 compounds, 3% hits; AID 485364, 2010; also: nearly all actives have a fitted effect of over 60% in size
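Kinetic colorimetric format: TGR-catalysed, NADPH-driven DTNB reduction monitored via TNB absorbance. Enzyme dispensed at 20 nM; compound exposure 15 min at room temperature before reaction start.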
AmpC inh detg = qHTS Inhibitors of AmpC Beta-Lactamase (assay with detergent); P00811; AmpC hydrolysis of nitrocefin, absorbance 480 nm, 0.01% Triton; Potency, µM (highest dose often 114 µM), inactives show at the top dose activity change, negative = inhibition, most hits filed as inhibitors; 370,000 compounds, 0.041% hits; AID 485294, 2010;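 also: 0% = no-compound wells and -100% = no-enzyme wells; nearly all actives have a fitted effect of over 25% in size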
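AmpC (5.3 nM in the dispensed reagent) in 20 mM phosphate pH 7.0 with 0.01% (detergent screen) or 0.0001% Triton X-100 was preincubated with compounds for 15 min at room temperature. Nitrocefin was then added from an 800 uM solution, and hydrolysis was followed at 480 nm.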
An asterisk follows results filed as active; ? = inconclusive; nt = no result given. Shown are actives, neighbours in structure and some others; about 3.3% of the full set was active somewhere. Calls follow the shape of the dose curve; as a rule, active = well fitted curve in the direction sought with a large enough effect; inconclusive = small, poorly fitted or top-dose-only effect, or another doubt; inactive = no such curve, though single readings can be large; an effect the other way counts as inactive or inconclusive. Unless noted, % is scaled to controls: 0 for no effect and ±100 for the full control effect; potency is read from the fitted curve at half-maximal effect.

SMILES	AmpC no deterg	Sm TGR inh	AmpC inh detg
CCOc1ccc(NC(=O)CC2C(=O)N(c3ccccc3)C(=O)N2Cc2ccco2)cc1 (stereo not drawn)	-22%	45µM*	-6%
CCOC(=O)N1CCN(Cc2ccccn2)CC1	nt	2%	-2%
COc1ccc(C2/C=C\CNCC(=O)N2Cc2ccc(F)cc2)cc1 (stereo not drawn)	1%	40µM*	-1%
Cc1cc2oc(=O)cc(CN3CCCCC3C)c2cc1Cl (stereo not drawn)	-23%	-4%	-1%
CCCCC(=O)NC(N1CCCCC1)C(Cl)(Cl)Cl (stereo not drawn)	-14%	11µM*	1%
COc1ccccc1NC(=O)C(C)Sc1nnc2ccc3ccccc3n12 (stereo not drawn)	nt	?	16%
CCOC(=O)N1CCN(Cc2ccc(O)c3ncccc23)CC1	19%	0.28µM*	3%
CSc1nc(SCCO)c2sc3nc(-c4ccco4)c4c(c3c2n1)CC(C)(C)OC4	2%	2.5µM*	-13%
Cn1c(=O)c(C(=O)CN2CCN(Cc3ccc4c(c3)OCO4)CC2)c(N)n(Cc2ccccc2)c1=O	45%	1%	5%
OCCN(CCO)c1ncnc2c1sc1nc(N3CCOCC3)c3c(c12)CCCC3	57%	-2%	-3%
O=C(CS(=O)(=O)c1ccc(F)cc1)Nc1nccs1	32µM*	1%	?
O=C(c1ccccc1)C1C(c2ccccc2)C1[N+](=O)[O-] (stereo not drawn)	-29%	8%	4%
CC(C(=O)Nc1ccc(C(=O)O)cc1)N1C(=O)c2ccccc2C1=O (stereo not drawn)	-15%	15%	?
Cc1ccc(-n2nc(C(=O)N(C)Cc3ccccc3)c3c4ccccc4n(C)c3c2=O)cc1	nt	-1%	-5%
O=C(CN1C(=O)C2(SCC(=O)N2c2ccc(F)c(F)c2)c2ccccc21)NCCc1ccccc1 (stereo not drawn)	nt	13%	21%
CCCCN(CC)CCCNC(=O)c1cc2c(=O)[nH]c3ccccc3c2s1	-21%	45µM*	-8%
CCN(CC(=O)NC(C)(C)C)C(=O)COc1c(Cl)cc(Cl)c2ccc(C)nc12	173%	16µM*	7%
COc1ccc(NC(=O)C2Cc3ccccc3CN2C(=O)c2ccco2)cc1 (stereo not drawn)	-11%	?	4%
N#CC1=C(N)Oc2cc(N)ccc2C1c1ccc(F)cc1F (stereo not drawn)	-37%	0%	?
COc1ccc(N=NC2=C(O)CC(C)(C)CC2=O)c(OC)c1	48%	-19%	-5%
CCC(OC(=O)CC1Sc2ccccc2NC1=O)C(=O)NCC1CCCO1 (stereo not drawn)	-21%	25µM*	-16%
COC(=O)CSc1[nH]c2ccc(Br)cc2c1[N+](=O)[O-]	-9%	2.5µM*	3%
CCOc1ccccc1NC(=O)Cn1c(=O)n(-c2ccc(Cl)cc2)c(=O)c2oc3ccccc3c21	nt	-2%	-1%
COc1ccccc1C(=O)Nc1ccc2nc(SCC(=O)N3CCCC3)sc2c1	nt	-1%	19%
CN(Cc1nccn1C)C(=O)c1cc(COc2ccc3ncccc3c2)on1	2%	-17%	4%
SMILES	AmpC no deterg	Sm TGR inh	AmpC inh detg
Cc1cc(C)cc(NC(=O)c2cc(S(=O)(=O)N3CCCC3)ccc2F)c1	nt	0%	-1%
CCCOC(=O)C1=C(C)NC(=O)NC1c1cccc2ccccc12 (stereo not drawn)	-22%	4%	-2%
Cc1ccc(N2C(=O)CC(Sc3nc4ccccc4o3)C2=O)cc1Cl (stereo not drawn)	-45%	13µM*	?
COCCNC(=O)c1ccc(CS(=O)(=O)c2ccc(OC)cc2)o1	-13%	-32%	1%
COc1ccc(NCc2cccn2-c2nnc(N3CCCCC3)s2)cc1OC	nt	45µM*	-3%
NC(=O)Nn1c(CCC(=O)O)ccc1-c1ccc(F)cc1	-16%	50µM*	1%
O=C(/C=C/c1cccs1)Nc1nccs1	-14%	8%	4%
O=C(CCCc1ccccc1)Nc1nncs1	-13%	0%	-2%
Cc1csc2nc(COc3ccccc3NC(=O)c3ccco3)cc(=O)n12	nt	7%	11%
C=CCC(CC=C)(CNC(=O)C(=O)Nc1ccc(C)cc1)c1ccccc1	nt	-1%	9%
CCOc1cc(C2C(C(=O)OC)=C(C)NC3=C2C(=O)c2ccccc23)c(Br)cc1OC (stereo not drawn)	nt	15%	12%
